According to publication PMC11062922 (Nature Chemical Biology, 2023):

tested on: CLK4; design: species or system human, MV4-11 + K-562 + COLO205 + SK-N-BE2 + OVCAR-8; conditions: read-out: apparent Kd; compound concentrations:100 nM and 1000 nM (sheet 'Samples'); n = 1

In order of falling potency estimated from few doses:
1. COc1cc2ncn(-c3cc(OCCCc4ccccc4)c(C(N)=O)s3)c2cc1OC [GSK205189A]  1340 nM
2. Cl.Cn1c(=O)c(Cc2ccc(F)cc2F)cc2cnc(NC3CCOCC3)nc21 [RO3308757-001]  1110 nM
3. COc1cc(/C=N/Nc2ncnc3[nH]ncc23)ccc1O [GW578748X]  401 nM
4. CC(=O)c1c(-c2ccncc2)[nH]c(-c2ccncc2)c1C [GW493036X]  1.62 nM
5. N#Cc1cccc(Nc2nccc(-c3cnn4ncccc34)n2)c1 [GW778894X]  0.363 nM

tested on: CSNK1A1; design: species or system human, MV4-11 + K-562 + COLO205 + SK-N-BE2 + OVCAR-8; conditions: read-out: apparent Kd; compound concentrations:100 nM and 1000 nM (sheet 'Samples'); n = 1

In order of rising potency estimated from few doses:
1. CNc1nccc(-c2c(-c3ccc(F)cc3)ncn2C2CCN(C)CC2)n1 [SB-222903]  139 nM
2. Fc1ccc(-c2c(-c3ccncc3)[nH]c3nccnc23)cc1 [RO1155697-000]  667 nM
3. N#Cc1cccc(Nc2nccc(-c3cnn4ncccc34)n2)c1 [GW778894X]  731 nM
4. Nc1nc(N)c2nc(-c3ccccc3)[nH]c2n1 [SKF-12778]  972 nM

tested on: CSNK1D; design: species or system human, MV4-11 + K-562 + COLO205 + SK-N-BE2 + OVCAR-8; conditions: read-out: apparent Kd; compound concentrations:100 nM and 1000 nM (sheet 'Samples'); n = 1

In order of falling potency estimated from few doses:
1. Nc1nc(N)c2nc(-c3ccccc3)[nH]c2n1 [SKF-12778]  2130 nM
2. CC(=O)c1c(-c2ccncc2)[nH]c(-c2ccncc2)c1C [GW493036X]  2040 nM
3. N#Cc1cccc(Nc2nccc(-c3cnn4ncccc34)n2)c1 [GW778894X]  199 nM
4. CNc1nccc(-c2c(-c3ccc(F)cc3)ncn2C2CCN(C)CC2)n1 [SB-222903]  11.1 nM
5. Fc1ccc(-c2c(-c3ccncc3)[nH]c3nccnc23)cc1 [RO1155697-000]  8.23 nM

tested on: CSNK1E; design: species or system human, MV4-11 + K-562 + COLO205 + SK-N-BE2 + OVCAR-8; conditions: read-out: apparent Kd; compound concentrations:100 nM and 1000 nM (sheet 'Samples'); n = 1

In order of falling potency estimated from few doses:
1. N#Cc1cccc(Nc2nccc(-c3cnn4ncccc34)n2)c1 [GW778894X]  314 nM
2. Fc1ccc(-c2c(-c3ccncc3)[nH]c3nccnc23)cc1 [RO1155697-000]  52.8 nM
3. CNc1nccc(-c2c(-c3ccc(F)cc3)ncn2C2CCN(C)CC2)n1 [SB-222903]  41.6 nM

tested on: CSNK2A1;CSNK2A3; design: species or system human, MV4-11 + K-562 + COLO205 + SK-N-BE2 + OVCAR-8; conditions: read-out: apparent Kd; compound concentrations:100 nM and 1000 nM (sheet 'Samples'); n = 1

In order of rising potency estimated from few doses:
1. COc1cc(/C=N/Nc2ncnc3[nH]ncc23)ccc1O [GW578748X]  384 nM
2. N#Cc1cccc(Nc2nccc(-c3cnn4ncccc34)n2)c1 [GW778894X]  603 nM
3. COc1cccc(-c2c[nH]c3c(N/N=C/c4ccncc4)ncnc23)c1 [GW814408X]  920 nM
4. Nc1nc(N)c2nc(-c3ccccc3)[nH]c2n1 [SKF-12778]  1350 nM

tested on: CSNK2A2; design: species or system human, MV4-11 + K-562 + COLO205 + SK-N-BE2 + OVCAR-8; conditions: read-out: apparent Kd; compound concentrations:100 nM and 1000 nM (sheet 'Samples'); n = 1

In order of rising potency estimated from few doses:
1. COc1cccc(-c2c[nH]c3c(N/N=C/c4ccncc4)ncnc23)c1 [GW814408X]  237 nM
2. COc1cc(/C=N/Nc2ncnc3[nH]ncc23)ccc1O [GW578748X]  376 nM
3. N#Cc1cccc(Nc2nccc(-c3cnn4ncccc34)n2)c1 [GW778894X]  601 nM
4. Nc1nc(N)c2nc(-c3ccccc3)[nH]c2n1 [SKF-12778]  1100 nM

tested on: EPHA5; design: species or system human, MV4-11 + K-562 + COLO205 + SK-N-BE2 + OVCAR-8; conditions: read-out: apparent Kd; compound concentrations:100 nM and 1000 nM (sheet 'Samples'); n = 1

In order of rising potency estimated from few doses:
1. Cl.Cn1c(=O)c(Cc2ccc(F)cc2F)cc2cnc(NC3CCOCC3)nc21 [RO3308757-001]  399 nM
2. CNc1nccc(-c2c(-c3ccc(F)cc3)ncn2C2CCN(C)CC2)n1 [SB-222903]  465 nM
3. COc1cc2ncn(-c3cc(OCCCc4ccccc4)c(C(N)=O)s3)c2cc1OC [GSK205189A]  720 nM

tested on: ERCC2; design: species or system human, MV4-11 + K-562 + COLO205 + SK-N-BE2 + OVCAR-8; conditions: read-out: apparent Kd; compound concentrations:100 nM and 1000 nM (sheet 'Samples'); n = 1

In order of falling potency estimated from few doses:
1. N#Cc1cccc(Nc2nccc(-c3cnn4ncccc34)n2)c1 [GW778894X]  780 nM
2. Cl.Cn1c(=O)c(Cc2ccc(F)cc2F)cc2cnc(NC3CCOCC3)nc21 [RO3308757-001]  239 nM
3. COc1cc2ncn(-c3cc(OCCCc4ccccc4)c(C(N)=O)s3)c2cc1OC [GSK205189A]  39.9 nM

tested on: GAK; design: species or system human, MV4-11 + K-562 + COLO205 + SK-N-BE2 + OVCAR-8; conditions: read-out: apparent Kd; compound concentrations:100 nM and 1000 nM (sheet 'Samples'); n = 1

In order of rising potency estimated from few doses:
1. Cl.Cn1c(=O)c(Cc2ccc(F)cc2F)cc2cnc(NC3CCOCC3)nc21 [RO3308757-001]  434 nM
2. CC(C)c1nc(-c2ccc(F)c(NS(=O)(=O)c3c(F)cccc3F)c2)c(-c2ccnc(Nc3ccc(N4CCOCC4)nc3)n2)s1 [GSK1804250A]  600 nM
3. COc1cc2ncn(-c3cc(OCCCc4ccccc4)c(C(N)=O)s3)c2cc1OC [GSK205189A]  663 nM

tested on: GSK3A; design: species or system human, MV4-11 + K-562 + COLO205 + SK-N-BE2 + OVCAR-8; conditions: read-out: apparent Kd; compound concentrations:100 nM and 1000 nM (sheet 'Samples'); n = 1

In order of rising potency estimated from few doses:
1. N#Cc1cccc(Nc2nccc(-c3cnn4ncccc34)n2)c1 [GW778894X]  28.3 nM
2. COc1cccc(-c2c[nH]c3c(N/N=C/c4ccncc4)ncnc23)c1 [GW814408X]  133 nM
3. CC(=O)c1c(-c2ccncc2)[nH]c(-c2ccncc2)c1C [GW493036X]  400 nM
4. Cl.Cn1c(=O)c(Cc2ccc(F)cc2F)cc2cnc(NC3CCOCC3)nc21 [RO3308757-001]  484 nM
5. COc1cc2ncn(-c3cc(OCCCc4ccccc4)c(C(N)=O)s3)c2cc1OC [GSK205189A]  575 nM

tested on: GSK3B; design: species or system human, MV4-11 + K-562 + COLO205 + SK-N-BE2 + OVCAR-8; conditions: read-out: apparent Kd; compound concentrations:100 nM and 1000 nM (sheet 'Samples'); n = 1

In order of falling potency estimated from few doses:
1. COc1cc2ncn(-c3cc(OCCCc4ccccc4)c(C(N)=O)s3)c2cc1OC [GSK205189A]  1110 nM
2. Cl.Cn1c(=O)c(Cc2ccc(F)cc2F)cc2cnc(NC3CCOCC3)nc21 [RO3308757-001]  745 nM
3. CC(=O)c1c(-c2ccncc2)[nH]c(-c2ccncc2)c1C [GW493036X]  535 nM
4. COc1cccc(-c2c[nH]c3c(N/N=C/c4ccncc4)ncnc23)c1 [GW814408X]  112 nM
